Source: PubChem BioAssay (NCATS)
Results filed as inconclusive are left out. Calls of active or inactive are those of the source. Calls come from the whole dose curve; as a rule, active = well fitted curve in the direction sought with a large enough effect in the repeat runs; inconclusive = weak or mixed curves; inactive = no such curve, though single readings can be large; an effect the other way counts as inactive or inconclusive.
% is set by controls: 0 for no effect and ±100 for the full control effect; potency is the fitted concentration of half-maximal effect.
Note: nearly all actives have a fitted effect of over 55% in size.

Each molecule was assayed against Cytochrome P450 2D6 (Homo sapiens) (UniProt P10635) (assay: Cytochrome P450 family 2 subfamily D member 6 (CYP2D6) small molecule antagonists: luciferase biochemical (cell-free) qHTS assay (AID 1645840)). Conditions: P450-Glo CYP2D6 enzyme, luciferin luminescence, 1 h; series mostly up to 57.4 µM; activity change, negative = inhibition: at the top concentration.
Chain of Cytochrome P450 2D6 (Homo sapiens) (P10635 whole entry, looked up): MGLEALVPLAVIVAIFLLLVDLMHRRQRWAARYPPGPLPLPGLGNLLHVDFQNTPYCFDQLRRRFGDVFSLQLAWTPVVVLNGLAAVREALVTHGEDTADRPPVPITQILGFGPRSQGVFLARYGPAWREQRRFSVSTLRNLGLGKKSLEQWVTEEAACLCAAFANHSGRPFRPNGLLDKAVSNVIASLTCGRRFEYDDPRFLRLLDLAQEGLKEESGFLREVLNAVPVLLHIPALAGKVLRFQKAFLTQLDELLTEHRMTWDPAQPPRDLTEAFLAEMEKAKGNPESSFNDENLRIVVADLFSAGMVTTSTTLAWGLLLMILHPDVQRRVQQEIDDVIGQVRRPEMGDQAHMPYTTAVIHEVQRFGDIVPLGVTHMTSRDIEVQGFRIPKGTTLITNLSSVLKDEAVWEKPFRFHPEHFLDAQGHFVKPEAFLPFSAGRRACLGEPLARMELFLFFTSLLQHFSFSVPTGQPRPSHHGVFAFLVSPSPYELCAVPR
Method in brief: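 P450-Glo CYP2D6 system: proluciferin substrate converted by enzyme to luciferin, read by luminescence proportional to activity. Enzyme-substrate mix with compound 10 min at room temperature, then NADPH regeneration 1 h before detection reagent.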
With `CCCCS(=O)(=O)N[C@@H](Cc1ccc(OCCCCC2CCNCC2)cc1)C(=O)O` the “activity change, negative = inhibition” value was 3.86% (inactive).
For `COc1cc(C(=S)N2CCOCC2)cc(OC)c1OC`, the “activity change, negative = inhibition” value was -1.14% (inactive).
With `CCCCCCCCCCCCCCCCCC(=O)OCC(O)CO` (centres undefined) the “activity change, negative = inhibition” value was -13.2% (inactive).
For `CN1CCN(C(c2ccccc2)c2ccccc2)CC1`, the Potency was 4.9 µM (active).
For `Cc1ccccc1C(=O)Nc1ccc(C(=O)N2CCCC(N(C)C)c3ccccc32)cc1` (centres undefined), the “activity change, negative = inhibition” value was -12.1% (inactive).
`O=C(Nc1ccc(Oc2ccc(Cl)cc2)c(Cl)c1)c1cc(I)cc(I)c1O` was tested, and the Potency was 19.5 µM (active).
`C[n+]1c2cc(N)ccc2cc2ccc(N)cc21` (tested in a mixture with another compound) was tested, and the Potency was 11 µM (active).
In the case of `CC(C)(CO)[C@@H](O)C(=O)NCCCO`, the “activity change, negative = inhibition” value was -2.47% (inactive).
`CC(C)(C)CC(C)(C)c1ccc(O)c(Cc2ccc(Cl)cc2Cl)c1` was tested, and the Potency was 19.5 µM (active).
For `CN(C)CC/C=C1/c2ccccc2COc2ccc(CC(=O)O)cc21`, the “activity change, negative = inhibition” value was 3.44% (inactive).
For `CC(C)n1nc(-c2cc3cc(O)ccc3[nH]2)c2c(N)ncnc21`, the Potency was 13.5 µM (active).
For `CN(C(=O)CN(CCO)CC(=O)N(C)C(C)(C)Cc1ccccc1)C(C)(C)Cc1ccccc1`, the Potency was 1.38 µM (active).
With `Cc1nc2n(c(=O)c1CCN1CCC(c3noc4cc(F)ccc34)CC1)CCC[C@H]2O` the Potency was 12 µM (active).
In the case of `Cc1cccc(C)c1NC(=O)CN1CCN(CCCC(c2ccc(F)cc2)c2ccc(F)cc2)CC1`, the Potency was 2.75 µM (active).
`c1ccc(-c2ccc(C(c3ccccc3)n3ccnc3)cc2)cc1` (centres undefined) was tested, and the Potency was 0.246 µM (active).
For `Oc1c(I)cc(I)c2cccnc12`, the Potency was “inactive”.
In the case of `CCOc1ccc2nc3cc(N)ccc3c(N)c2c1`, the Potency was 15.5 µM (active).
In the case of `CCCCc1nc(Cl)c(CO)n1Cc1ccc(-c2ccccc2-c2nn[nH]n2)cc1`, the Potency was “inactive”.
In the case of `O=C(OCCOCCO)c1ccccc1Nc1cccc(C(F)(F)F)c1`, the Potency was 27.5 µM (active).
With `O=C(OCC(O)CO)c1ccccc1Nc1ccnc2cc(Cl)ccc12` (centres undefined) the Potency was 8.71 µM (active).

These molecules were tested against Cytochrome P450 2C9 (Homo sapiens) (UniProt P11712) (assay: Cytochrome P450 family 2 subfamily C member 9 (CYP2C9) small molecule antagonists: luciferase biochemical (cell-free) qHTS assay (AID 1645842)). Conditions: P450-Glo CYP2C9 enzyme assay, luciferin luminescence; series mostly up to 57.4 µM; activity change, negative = inhibition: at the top concentration.
Chain of Cytochrome P450 2C9 (Homo sapiens) (P11712 whole entry, looked up): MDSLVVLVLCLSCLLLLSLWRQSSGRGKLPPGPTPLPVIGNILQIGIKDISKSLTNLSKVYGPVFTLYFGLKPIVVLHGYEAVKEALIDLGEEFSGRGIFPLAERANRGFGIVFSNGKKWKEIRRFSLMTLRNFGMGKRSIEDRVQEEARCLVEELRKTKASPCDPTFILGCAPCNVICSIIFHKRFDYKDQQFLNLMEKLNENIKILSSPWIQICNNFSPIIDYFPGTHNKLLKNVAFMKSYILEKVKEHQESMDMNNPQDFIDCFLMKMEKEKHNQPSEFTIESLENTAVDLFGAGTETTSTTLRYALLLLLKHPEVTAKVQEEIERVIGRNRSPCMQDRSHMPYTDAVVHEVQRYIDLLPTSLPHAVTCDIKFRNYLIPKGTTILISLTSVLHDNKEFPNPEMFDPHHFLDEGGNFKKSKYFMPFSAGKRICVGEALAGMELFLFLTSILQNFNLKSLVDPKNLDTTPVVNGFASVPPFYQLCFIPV
Method in brief: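 P450-Glo CYP2C9 system: proluciferin substrate with enzyme in mix containing 0.4% BSA, 10 min at room temperature, then NADPH regeneration solution added and incubated 1 h at 37C. Detection reagent stopped reaction; luminescence read after 20 min as RLU.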
In the case of `COc1cccc(OC)c1C(=O)N[C@@H]1C(=O)N2[C@@H]1SC(C)(C)[C@@H]2C(=O)O`, the “activity change, negative = inhibition” value was 14% (inactive).
In the case of `N[C@@H](CCC(=O)N[C@@H](CS)C(=O)NCC(=O)O)C(=O)O`, the “activity change, negative = inhibition” value was 9.23% [at 23.9 µM] (inactive).
With `OC[C@@H](O)[C@@H](O[C@@H]1O[C@H](CO)[C@H](O)[C@H](O)[C@H]1O)[C@H](O)[C@@H](O)CO` the “activity change, negative = inhibition” value was 11% (inactive).
`CC(=O)Oc1ccc(C(c2ccc(OC(C)=O)cc2)c2ccccn2)cc1` was tested, and the Potency was 17.4 µM (active).
In the case of `O=c1[nH]c(=O)n([C@H]2C[C@H](O)[C@@H](CO)O2)cc1C(F)(F)F`, the “activity change, negative = inhibition” value was 4.12% (inactive).
For `CC(=O)N(O)CCCCCNC(=O)CCC(=O)N(O)CCCCCNC(=O)CCC(=O)N(O)CCCCCN`, the “activity change, negative = inhibition” value was -0.307% (inactive).
`Cc1ccc(O)c2ncccc12` was tested, and the “activity change, negative = inhibition” value was 26.6% (inactive).
For `CCCCCCCCCCCCCCCC[N+](C)(C)CCN(Cc1ccc(OC)cc1)c1ncccn1`, the Potency was 24.5 µM (active).
For `Nc1ccc(C(=O)Nc2ccccc2N)cc1`, the “activity change, negative = inhibition” value was -9.87% (inactive).
For `COC(=O)C1=C(C)NC(C)=C(C(=O)O[C@@H]2CCCN(Cc3ccccc3)C2)[C@@H]1c1cccc([N+](=O)[O-])c1`, the Potency was 0.195 µM (active).
`CC(=O)Oc1ccc(C(=C2CCCCC2)c2ccc(OC(C)=O)cc2)cc1` was tested, and the Potency was 9.77 µM (active).
For `C=C(CC)C(=O)c1ccc(OCC(=O)O)c(Cl)c1Cl`, the Potency was 3.89 µM (active).
In the case of `C/C=C(/C(=C/C)c1ccc(O)cc1)c1ccc(O)cc1`, the Potency was 17.4 µM (active).
For `CCOc1ccc(Cc2nccc3cc(OCC)c(OCC)cc23)cc1OCC`, the Potency was 1.74 µM (active).
For `C[C@H](CCC(=O)O)[C@H]1CC[C@H]2[C@@H]3C(=O)C[C@@H]4CC(=O)CC[C@]4(C)[C@H]3CC(=O)[C@]12C`, the “activity change, negative = inhibition” value was 0.946% (inactive).
`CCCCS(=O)(=O)N[C@@H](Cc1ccc(OCCCCC2CCNCC2)cc1)C(=O)O` was tested, and the “activity change, negative = inhibition” value was 0.28% (inactive).
In the case of `COc1cc(C(=S)N2CCOCC2)cc(OC)c1OC`, the “activity change, negative = inhibition” value was 7.51% (inactive).
For `CCCCCCCCCCCCCCCCCC(=O)OCC(O)CO` (centres undefined), the “activity change, negative = inhibition” value was 6.86% (inactive).
For `CN1CCN(C(c2ccccc2)c2ccccc2)CC1`, the “activity change, negative = inhibition” value was 23.3% (inactive).
In the case of `Cc1ccccc1C(=O)Nc1ccc(C(=O)N2CCCC(N(C)C)c3ccccc32)cc1` (centres undefined), the “activity change, negative = inhibition” value was -13.9% (inactive).
In the case of `O=C(Nc1ccc(Oc2ccc(Cl)cc2)c(Cl)c1)c1cc(I)cc(I)c1O`, the “activity change, negative = inhibition” value was -16.2% (inactive).
In the case of `C[n+]1c2cc(N)ccc2cc2ccc(N)cc21` (tested in a mixture with another compound), the “activity change, negative = inhibition” value was 4.23% (inactive).
With `CC(C)(CO)[C@@H](O)C(=O)NCCCO` the “activity change, negative = inhibition” value was 1.74% (inactive).
In the case of `CC(C)(C)CC(C)(C)c1ccc(O)c(Cc2ccc(Cl)cc2Cl)c1`, the Potency was 3.09 µM (active).
